Measured values reported in the supplement of paper PMC11732987, “Enantioselective OTUD7B fragment discovery through chemoproteomics screening and high-throughput optimisation” (Communications Chemistry, 2025).
Values without a mark were called inactive.

compound: ClCC(=O)NC1(CCCC1)C#N; assay: log2 ratio of Biotin-Ahx-Ub-VS probe labelling (compound/DMSO); higher = less target engagement, active = hit call of the paper (q ≤ 0.05, log2 ratio ≤ -1); details: compound concentration: 50uM; treatment time: 3 h
Procedure: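 Round 2 competitive ABPP in HEK293T lysate. Compounds were tested at 50 and 200 µM for 3 h, followed by Biotin-Ahx-Ub-VS enrichment and diaPASEF LC-MS/MS. Values are the average log2 ratio (compound/DMSO) from an unpaired t-test (n=3 treated, n=26 DMSO).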

UniProt O94966, sequence (O94966 whole entry): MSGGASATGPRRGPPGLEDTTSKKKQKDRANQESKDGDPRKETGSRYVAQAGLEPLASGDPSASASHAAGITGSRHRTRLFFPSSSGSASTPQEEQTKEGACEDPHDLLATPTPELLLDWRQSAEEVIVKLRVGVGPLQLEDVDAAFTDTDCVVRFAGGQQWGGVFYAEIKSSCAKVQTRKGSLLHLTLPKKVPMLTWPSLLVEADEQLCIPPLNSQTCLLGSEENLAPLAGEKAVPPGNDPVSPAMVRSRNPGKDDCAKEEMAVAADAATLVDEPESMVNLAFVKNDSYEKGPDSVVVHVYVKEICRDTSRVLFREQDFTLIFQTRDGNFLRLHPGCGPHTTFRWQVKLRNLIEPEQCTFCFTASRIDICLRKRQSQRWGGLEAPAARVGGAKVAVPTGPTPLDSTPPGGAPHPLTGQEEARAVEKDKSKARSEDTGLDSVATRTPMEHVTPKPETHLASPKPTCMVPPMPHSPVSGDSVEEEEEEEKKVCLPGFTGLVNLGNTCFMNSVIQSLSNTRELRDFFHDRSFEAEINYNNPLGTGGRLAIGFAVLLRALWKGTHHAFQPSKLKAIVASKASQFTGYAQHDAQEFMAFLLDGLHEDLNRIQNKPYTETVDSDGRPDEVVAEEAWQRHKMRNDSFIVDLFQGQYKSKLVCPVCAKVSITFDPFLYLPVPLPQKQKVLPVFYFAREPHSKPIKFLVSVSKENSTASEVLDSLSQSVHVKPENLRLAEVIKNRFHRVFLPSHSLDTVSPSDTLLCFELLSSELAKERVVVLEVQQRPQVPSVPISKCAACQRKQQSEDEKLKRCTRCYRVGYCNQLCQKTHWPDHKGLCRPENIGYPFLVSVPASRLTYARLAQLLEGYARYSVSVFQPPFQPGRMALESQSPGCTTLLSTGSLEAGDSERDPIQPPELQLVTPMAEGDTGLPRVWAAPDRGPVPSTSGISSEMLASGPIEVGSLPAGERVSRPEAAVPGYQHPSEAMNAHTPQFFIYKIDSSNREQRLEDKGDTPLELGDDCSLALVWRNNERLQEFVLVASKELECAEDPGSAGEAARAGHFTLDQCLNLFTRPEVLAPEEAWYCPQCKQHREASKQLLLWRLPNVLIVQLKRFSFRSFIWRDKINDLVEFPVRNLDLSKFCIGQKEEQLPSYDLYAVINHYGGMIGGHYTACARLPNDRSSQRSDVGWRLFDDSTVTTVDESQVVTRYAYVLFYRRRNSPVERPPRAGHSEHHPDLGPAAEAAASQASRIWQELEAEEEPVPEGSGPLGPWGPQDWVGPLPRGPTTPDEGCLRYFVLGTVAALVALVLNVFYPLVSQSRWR
UniProt Q01804, sequence (Q01804 whole entry): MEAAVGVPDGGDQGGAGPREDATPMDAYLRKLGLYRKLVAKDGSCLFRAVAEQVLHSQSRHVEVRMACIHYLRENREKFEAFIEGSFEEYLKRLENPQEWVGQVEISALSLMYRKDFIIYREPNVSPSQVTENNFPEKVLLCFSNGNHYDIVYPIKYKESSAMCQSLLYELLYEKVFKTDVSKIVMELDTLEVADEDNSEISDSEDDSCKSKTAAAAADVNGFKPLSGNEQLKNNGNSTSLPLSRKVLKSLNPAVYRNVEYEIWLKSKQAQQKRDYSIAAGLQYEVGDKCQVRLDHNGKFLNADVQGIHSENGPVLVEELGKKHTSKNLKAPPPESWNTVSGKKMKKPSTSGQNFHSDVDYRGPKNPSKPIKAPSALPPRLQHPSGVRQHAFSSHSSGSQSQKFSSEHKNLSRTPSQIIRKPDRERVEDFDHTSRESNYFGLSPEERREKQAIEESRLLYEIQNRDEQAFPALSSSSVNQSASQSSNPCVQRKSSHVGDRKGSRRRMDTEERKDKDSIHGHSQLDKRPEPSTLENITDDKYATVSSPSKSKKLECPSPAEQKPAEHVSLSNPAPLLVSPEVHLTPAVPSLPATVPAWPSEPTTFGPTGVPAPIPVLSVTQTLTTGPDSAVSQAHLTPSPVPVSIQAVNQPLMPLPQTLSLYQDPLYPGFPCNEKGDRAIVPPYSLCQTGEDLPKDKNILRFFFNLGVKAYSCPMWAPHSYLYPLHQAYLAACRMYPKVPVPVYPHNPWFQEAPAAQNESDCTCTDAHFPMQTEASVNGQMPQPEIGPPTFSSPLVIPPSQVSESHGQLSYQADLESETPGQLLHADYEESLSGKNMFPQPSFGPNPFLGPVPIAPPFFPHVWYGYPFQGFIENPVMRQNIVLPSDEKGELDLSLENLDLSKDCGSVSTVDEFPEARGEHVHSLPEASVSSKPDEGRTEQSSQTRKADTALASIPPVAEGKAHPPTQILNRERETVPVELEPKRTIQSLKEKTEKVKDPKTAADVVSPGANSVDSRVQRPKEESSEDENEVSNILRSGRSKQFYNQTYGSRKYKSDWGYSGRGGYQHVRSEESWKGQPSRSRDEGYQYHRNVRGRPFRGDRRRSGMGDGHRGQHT
UniProt Q9UGI0, sequence (Q9UGI0 whole entry): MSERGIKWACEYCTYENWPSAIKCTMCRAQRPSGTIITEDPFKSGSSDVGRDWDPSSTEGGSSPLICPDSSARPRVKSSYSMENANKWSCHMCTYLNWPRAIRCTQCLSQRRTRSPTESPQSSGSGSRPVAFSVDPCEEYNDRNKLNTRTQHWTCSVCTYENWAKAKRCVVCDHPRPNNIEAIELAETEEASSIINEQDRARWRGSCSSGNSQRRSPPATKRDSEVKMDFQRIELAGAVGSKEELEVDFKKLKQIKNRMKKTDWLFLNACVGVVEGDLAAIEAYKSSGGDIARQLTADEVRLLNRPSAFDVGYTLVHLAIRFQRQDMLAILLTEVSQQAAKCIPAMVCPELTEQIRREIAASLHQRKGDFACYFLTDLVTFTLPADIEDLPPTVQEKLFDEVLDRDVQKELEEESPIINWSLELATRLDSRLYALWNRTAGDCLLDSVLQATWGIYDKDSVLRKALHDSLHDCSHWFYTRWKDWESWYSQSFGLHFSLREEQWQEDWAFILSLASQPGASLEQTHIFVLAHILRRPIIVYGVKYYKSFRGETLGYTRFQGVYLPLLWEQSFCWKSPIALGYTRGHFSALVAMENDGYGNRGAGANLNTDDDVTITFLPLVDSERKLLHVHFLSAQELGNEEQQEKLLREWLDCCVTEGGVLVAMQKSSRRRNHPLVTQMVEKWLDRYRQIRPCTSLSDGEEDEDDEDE
UniProt Q70EL1, sequence (Q70EL1 whole entry): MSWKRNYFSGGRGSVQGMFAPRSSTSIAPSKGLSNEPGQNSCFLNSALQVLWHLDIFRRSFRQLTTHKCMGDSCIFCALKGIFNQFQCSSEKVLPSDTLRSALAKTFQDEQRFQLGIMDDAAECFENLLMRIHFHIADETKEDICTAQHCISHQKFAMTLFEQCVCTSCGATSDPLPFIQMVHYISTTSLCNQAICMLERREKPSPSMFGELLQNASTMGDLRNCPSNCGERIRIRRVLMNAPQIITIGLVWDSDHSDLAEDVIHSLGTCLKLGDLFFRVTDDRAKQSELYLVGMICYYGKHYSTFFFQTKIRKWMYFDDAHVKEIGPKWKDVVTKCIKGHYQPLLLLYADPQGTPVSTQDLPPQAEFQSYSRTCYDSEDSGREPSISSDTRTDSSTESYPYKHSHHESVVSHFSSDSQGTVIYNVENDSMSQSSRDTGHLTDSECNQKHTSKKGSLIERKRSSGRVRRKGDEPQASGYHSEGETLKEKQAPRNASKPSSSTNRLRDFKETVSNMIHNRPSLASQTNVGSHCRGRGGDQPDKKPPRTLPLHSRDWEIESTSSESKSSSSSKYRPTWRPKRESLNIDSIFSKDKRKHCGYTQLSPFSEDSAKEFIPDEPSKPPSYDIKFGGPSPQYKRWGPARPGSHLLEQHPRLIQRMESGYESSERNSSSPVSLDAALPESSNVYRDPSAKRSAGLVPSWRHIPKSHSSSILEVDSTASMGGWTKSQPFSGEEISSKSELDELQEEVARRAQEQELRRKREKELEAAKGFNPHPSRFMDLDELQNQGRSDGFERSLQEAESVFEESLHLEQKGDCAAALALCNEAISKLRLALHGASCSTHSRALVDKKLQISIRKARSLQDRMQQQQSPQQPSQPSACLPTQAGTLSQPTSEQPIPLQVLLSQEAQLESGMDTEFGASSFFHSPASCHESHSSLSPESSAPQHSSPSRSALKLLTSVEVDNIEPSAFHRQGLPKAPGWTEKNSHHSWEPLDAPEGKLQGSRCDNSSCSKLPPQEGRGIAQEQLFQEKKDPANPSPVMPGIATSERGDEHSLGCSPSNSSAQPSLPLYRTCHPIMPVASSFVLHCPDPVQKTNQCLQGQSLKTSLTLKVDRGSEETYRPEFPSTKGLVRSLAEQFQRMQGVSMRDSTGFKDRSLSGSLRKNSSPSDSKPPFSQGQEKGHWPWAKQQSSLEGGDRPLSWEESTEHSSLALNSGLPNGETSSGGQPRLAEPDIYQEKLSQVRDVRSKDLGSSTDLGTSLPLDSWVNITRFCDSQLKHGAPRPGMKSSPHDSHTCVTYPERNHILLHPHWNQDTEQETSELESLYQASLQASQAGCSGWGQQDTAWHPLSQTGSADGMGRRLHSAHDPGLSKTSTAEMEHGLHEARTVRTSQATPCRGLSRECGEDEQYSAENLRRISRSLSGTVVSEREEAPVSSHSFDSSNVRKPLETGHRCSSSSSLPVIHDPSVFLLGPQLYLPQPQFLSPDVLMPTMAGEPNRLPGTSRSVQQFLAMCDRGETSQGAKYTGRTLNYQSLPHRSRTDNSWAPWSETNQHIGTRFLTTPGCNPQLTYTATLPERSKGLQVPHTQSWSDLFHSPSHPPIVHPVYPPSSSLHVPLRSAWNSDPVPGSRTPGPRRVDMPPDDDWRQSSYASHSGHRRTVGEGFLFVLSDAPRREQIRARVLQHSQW

Target | log2 ratio of Biotin-Ahx-Ub-VS probe labelling
COPS5 (UniProt Q92905) | 0.531
UniProt Q5T2D3 | -0.0676
ATXN3 (UniProt P54252) | -0.261
USP19 (UniProt O94966) | -0.227
OTUD4 (UniProt Q01804) | -1.46 (active)
USP22 (UniProt Q9UPT9) | 0.0772
USP54 (UniProt Q70EL1) | -0.959
UniProt Q9P2H5 | -0.223
UniProt Q9UGI0 | -0.46

same assay, conditions: compound concentration: 200uM; treatment time: 3 h

Target | log2 ratio of Biotin-Ahx-Ub-VS probe labelling
COPS5 (UniProt Q92905) | 0.0873
UniProt Q5T2D3 | -0.0477
ATXN3 (UniProt P54252) | 0.039
USP19 (UniProt O94966) | -0.0992
OTUD4 (UniProt Q01804) | -1.76 (active)
USP22 (UniProt Q9UPT9) | -0.266
USP54 (UniProt Q70EL1) | -2.5 (active)
UniProt Q9P2H5 | -0.102
UniProt Q9UGI0 | 0.243
